# Bioassay records (PubChem)
# Rows were chosen to be rich in hits. Some 2.6% of all compounds tested hit in one or more screens of this group.
# PABP FP inh – PABP-poly(A) binding inhibition. PABP-poly(A) RNA binding, fluorescence polarization. calls only at 35 µM. AID 2014. hit rate 1% among 290,000;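 further: calls also rest on retests at 20 µM and on dose response follow-up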
# Target sequence (P11940 whole entry, looked up): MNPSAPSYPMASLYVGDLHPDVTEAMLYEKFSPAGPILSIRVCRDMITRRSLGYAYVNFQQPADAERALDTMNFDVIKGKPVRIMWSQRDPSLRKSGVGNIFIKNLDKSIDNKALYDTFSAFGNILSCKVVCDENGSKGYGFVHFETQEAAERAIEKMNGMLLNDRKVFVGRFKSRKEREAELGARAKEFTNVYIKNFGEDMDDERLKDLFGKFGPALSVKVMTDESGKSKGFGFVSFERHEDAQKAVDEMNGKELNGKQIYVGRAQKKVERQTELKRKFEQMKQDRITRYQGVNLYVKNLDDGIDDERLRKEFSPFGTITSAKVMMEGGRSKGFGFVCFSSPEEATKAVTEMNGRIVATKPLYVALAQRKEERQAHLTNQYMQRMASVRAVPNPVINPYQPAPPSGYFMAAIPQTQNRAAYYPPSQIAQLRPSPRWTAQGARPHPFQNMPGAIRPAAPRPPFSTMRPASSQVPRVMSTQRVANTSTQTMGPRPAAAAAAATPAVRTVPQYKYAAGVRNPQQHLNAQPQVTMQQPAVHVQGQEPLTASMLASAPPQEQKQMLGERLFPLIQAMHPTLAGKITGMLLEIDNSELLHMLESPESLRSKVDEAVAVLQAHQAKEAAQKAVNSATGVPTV
# PHOSPHO1 block – inhibitors of human PHOSPHO1 phosphatase | Q8TCT1 | recombinant PHOSPHO1, absorbance phosphatase assay | inhibition, % at 13.3 µM | hit rate 1.1% among 290,000 | AID 1565; in the data active means inhibition above about 60%
# MLLE-PAM2 inh – blocks PAM2 peptide binding to the PABP1 MLLE domain; GST-MLLE / FITC-PAM2 fluorescence polarization; inhibition, % at 20 µM; hit rate 0.36% among 360,000; in the data active means inhibition above about 35%, passing the limit was not always enough
# APOBEC3G inh – inhibitors of human APOBEC3G DNA deaminase. inhibition, % at 20 µM. hit rate 0.28% among 330,000. recombinant A3G, ssDNA deamination FAM/TAMRA fluorescence. Q9HC16. AID 493012;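 active means inhibition of at least 40% at 20 µM, with no more than 30% in the related APOBEC3A deaminase screen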
# eIF4H inh – inhibitors of RNA binding by human eIF4H; Q15056; eIF4H fluorescence polarization binding assay; inhibition, % at 35 µM; hit rate 0.94% among 290,000; AID 2012;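 further: calls also rest on retests at 20 µM and on dose response follow-up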
# A3A deaminase – inhibitors of human APOBEC3A DNA deaminase; P31941; recombinant A3A, FAM/TAMRA ssDNA deamination fluorescence; inhibition, % at 20 µM; hit rate 0.41% among 330,000; AID 493011;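 active means at least 40% inhibition at 20 µM here, with at most 30% in a related deaminase screen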
# A3G conf – confirmation of human APOBEC3G DNA deaminase inhibitors; inhibition, % at 20 µM; recombinant A3G ssDNA deaminase, UDG/FAM-TAMRA fluorescence; shares compounds with APOBEC3G inh; hit rate 72% among 890; AID 493152;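 active means inhibition reaching a set limit in any replicate at 20 µM, the limit being 80% of the first screen's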
# UDG A3G counter – counter-screen for APOBEC3G inhibitors: E. coli UDG. shares compounds with APOBEC3G inh. 710 tested, under 10 active. UDG counterscreen, FAM/TAMRA oligo fluorescence. inhibition, % at 20 µM. AID 504715;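 active means compounds giving 40% or more inhibition at 20 µM in any one of the three replicates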;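 further: inhibitors lower the FAM signal released by uracil excision and alkaline cleavage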
# Hits are given with their value; 0 = inactive; ? = inconclusive; - = no result shown; + = active, no number. Unless noted, how the calls were made is not given here.
SMILES,PABP FP inh,PHOSPHO1 block,MLLE-PAM2 inh,APOBEC3G inh,eIF4H inh,A3A deaminase,A3G conf,UDG A3G counter
COc1ccc(/C=C2\SC(=S)N(CCC(=O)Nc3ccccc3C(=O)O)C2=O)cc1,0,0,0,0,0,0,-,-
COc1ccc2c(C)cc3n[nH]c(=S)n3c2c1,0,66.8,0,52.4,0,0,87.1,0
CC(C)c1ccc(NC(=O)CCS(=O)(=O)c2cccc3nonc23)cc1,0,0,0,0,0,0,-,-
Cc1ccc(-c2n[nH]c3c2C(c2ccccc2)N(c2ccc(C(=O)O)cc2)C3=O)cc1 (stereo not given),0,0,0,74.1,0,0,0,0
O=c1c(O)c(-c2cc(O)c(O)c(O)c2)oc2cc(O)cc(O)c12,-,-,0,41,-,0,73,0
Nc1ncnc2c1ncn2[C@@H]1O[C@H](CNS(=O)(=O)c2cc(S(=O)(=O)c3ccccc3)cs2)[C@@H](O)[C@H]1O,-,-,0,0,-,0,-,-
COc1ccc(-c2n[nH]c(=S)n2-c2ccc(C)cc2)cc1,0,0,0,0,0,0,-,-
c1csc(-c2nn3c(Cn4cnc5ccccc54)nnc3s2)c1,0,83,0,53,0,0,38,0
CCn1nnnc1-c1ccc(OC)c(S(=O)(=O)Nc2ccc(C)c(C)c2)c1,0,0,0,0,0,0,-,-
Cc1ccc(C)c(N(CC(=O)NN=C2CCN(C)CC2)S(=O)(=O)c2ccccc2)c1,0,0,0,51,0,0,0,0
O=C(Nc1ccc(OC(F)F)cc1)c1cc(S(=O)(=O)N2CCOCC2)ccc1F,0,0,0,0,0,0,-,-
O=C(NCCCN1CCOCC1)c1sc2cc([N+](=O)[O-])ccc2c1Cl,0,0,0,58,0,0,85,0
CCOC(=O)c1c(NC(=O)C2CCCO2)sc(C(=O)OC(C)(C)C)c1C (stereo not given),0,83.2,0,47.0,0,0,33.1,0
Cc1cc(Cl)ccc1-c1nc(NC(C)C)nc2ccsc12,-,-,0,-,-,-,-,-
Cc1nc2ccc(Nc3nc4cc(S(=O)(=O)N5CCOCC5)ccc4o3)cc2s1,0,92,0,56,0,0,47,0
C=CCn1c(C)cc(-c2csc(NC)n2)c1C,0,0,0,-,?,-,-,-
CCN1CCN(C(=S)c2ccc(Cl)cc2)CC1,0,94,0,68,0,0,75,0
C(=N\N1CCOCC1)/c1cccs1,0,0,0,0,0,0,-,-
COC(=O)c1ccc(Cn2nc(C)c([N+](=O)[O-])c2C)o1,0,0,0,0,0,0,-,-
Fc1cccc(Cl)c1/C=N/n1c(-c2cccnc2)n[nH]c1=S,0,0,0,46.1,0,0,75.8,0
CC(=O)/C(=N/Nc1cccc(C)c1)N1CCOCC1,0,92.4,0,45.4,0,0,0,0
CCn1nnnc1SCC(=O)N1CCN(c2ccccc2)CC1,0,0,0,0,0,0,-,-
Cc1ccc(C(=O)CSc2ccc(-c3ccccc3)nn2)cc1,0,0,0,74,0,0,0,0
Nc1nnc2cc(F)ccc2n1,-,-,0,-,-,-,-,-
Cc1ccc(N(CC(=O)NCCc2ccccc2)C(=O)CCC(=O)Nc2cc(C)ccn2)cc1,0,0,0,0,0,0,-,-
SMILES,PABP FP inh,PHOSPHO1 block,MLLE-PAM2 inh,APOBEC3G inh,eIF4H inh,A3A deaminase,A3G conf,UDG A3G counter
CC(C)(C)NC(=O)CSc1nnc(-c2ccccn2)n1Cc1ccccc1,0,0,0,0,0,0,-,-
CCOC(=O)C1(CC2CC2)CCN(Cc2cc(Cl)c(O)c(OC)c2)CC1,0,0,0,0,0,0,-,-
COc1ccc(S(=O)(=O)N2CN(Cc3ccco3)c3nc4ccccc4nc32)cc1,?,0,0,0,?,0,-,-
CC(/C=N/n1c(-c2ccncc2)n[nH]c1=S)=C\c1ccco1,+,0,0,66,84,0,90,0
O=C(O)CC(Sc1n[nH]c(=S)s1)C(=O)O (stereo not given),0,0,0,44,0,0,60,0
COc1ccc2c3c(cccc13)N(C)N=C2C,?,0,94.6,44.7,100.1,0,40.4,-
O=C1C=CC(=O)N1c1ccc2ccccc2c1,-,-,0,-,-,-,-,-
CCCCSC(=S)NC1CCS(=O)(=O)C1 (stereo not given),0,0,0,0,0,0,-,-
C=C(C)C(=O)Nc1cccc(C2=NOC3(C2)C[C@@H](C(N)=O)N(C(=O)C2(C)CC2)C3)c1 (stereo not given in full),+,0,0,89,100,0,94,-
CC(C)(C)C1=Nn2c(nnc2-c2n[nH]c3c2CCC3)SC1,0,68.3,0,48.8,0,0,71.4,0
CCSc1nc(N2CCOCC2)c2c(c1C#N)CC(C)(C)N(C)C2,0,0,0,0,0,0,-,-
O=C(Nc1cc(S(=O)(=O)N2CCOCC2)ccc1N1CCCC1)c1ccc2c(c1)S(=O)(=O)c1ccccc1C2=O,0,0,0,64,0,0,74,-
Cc1cccc(C)c1NC(=O)CNC(=O)c1c(-c2ccccc2)noc1C,-,-,0,0,-,0,-,-
O=CNc1c(Cl)cc2c(c1Cl)Cc1cc([N+](=O)[O-])ccc1-2,-,-,0,-,-,-,-,-
Cc1cc(C(=O)NC(C)C2CCCO2)c(C)o1 (stereo not given),0,0,0,0,0,0,-,-
COc1ccccc1/C=C/C(=O)Nc1cccc(S(=O)(=O)N2CCOCC2)c1,-,-,0,0,-,0,-,-
COc1ccc(OC)c(C2CC(=O)N3CN(c4ccccc4)CSC3=C2C#N)c1 (stereo not given),0,83,0,46,0,0,56,0
COc1ccccc1/C=C/C=N/NC(=O)c1cc(-c2ccco2)[nH]n1,0,0,0,63.6,0,0,21.4,0
Fc1ccccc1-n1[nH]nnc1=S,0,0,0,51.8,0,0,15.0,0
COc1ccc(NC(=O)CN2C(=O)/C(=C3\SC(=S)N(CCC(=O)O)C3=O)c3ccccc32)cc1,0,0,0,53,0,0,71,0
Cn1c(-c2csc(-c3ccccc3)n2)n[nH]c1=S,0,0,0,45,0,0,64,0
COc1cc(C2Nn3c(nnc3-c3ccccc3OC)S2)ccc1O (stereo not given),0,0,0,45,0,0,82,0
COC(=O)C(Cc1ccccc1)OS(N)(=O)=O (stereo not given),0,0,0,0,0,0,-,-
NNC(=O)Nc1cccc(C(F)(F)F)c1,0,0,0,57,0,0,0,-
CC(NC(=O)c1ccccc1)C(=O)NC1=NCCS1 (stereo not given),0,0,0,0,0,0,-,-
CCSc1nc2cc(S(=O)(=O)N3CCOCC3)ccc2o1,-,-,0,62,-,0,45,0
